Assay results: PubChem BioAssay (NCATS)
Inconclusive results are not listed. Entries that show only a call come without a potency. The source made the active and inactive calls. Calls follow the shape of the dose curve; as a rule, active = well fitted inhibition curve with a large enough effect; inconclusive = small, poorly fitted or top-dose-only effect; inactive = no such curve, though single readings can be large or run the other way.

Assay: Tertiary RLuc qRT-PCR qHTS assay for Zika virus inhibitors (AID 1347169); also: nearly all actives have a fitted effect of over 55% in size
Settings: infected Vero cells, reporter luminescence, 48-72 h; series mostly up to 26.6 µM
From the text: Avindra Nath, Ph.D., National Institute of Neurological Disorders and Stroke (NINDS), Bethesda, MD
Radhakrishnan Padmanabhan, Ph.D., Georgetown University (GU), Washington D.C.
Zika Virus causes congenital defects, including microcephaly and is associated with Guillain-Barre syndrome, eningoencephalitis and myelitis in infected adult. […] Using a target-based approach, we hope to establish a screening paradigm to uncover novel, cell-active NS2B-NS3 protease (Zika Virus) specific inhibitors from NCATS' collection of small molecules using qHTS.
Four assay panel was created to identify potential Zika Virus inhibitors. Namely, (1) GU unlinked NS2B-NS3 AMC tagged protease qHTS, (2) GU unlinked NS2B-NS3 Rhodamine tagged protease qHTS, (3) NINDS linked NS2B-NS3 AMC tagged protease qHTS, (4) NINDS linked NS2B-NS3 Rhodamine tagged protease qHTS. Identified inhibitors were re-acquired and tested against secondary confirmatory, orthogonal, and counterscreens to exclude nonspecific inhibition.
Early Translation Branch (ETB)
National Center for Advancing Translational Sciences (NCATS), Rockville, MD
National Institute of Health (NIH), Bethesda, Maryland
1536-well recombinant virus ZIKV-RLuc (Cambodian) Assay:
For a follow-up assay, we adapted a high throughput orthogonal assay in 1536-well plate format to use the recombinant virus ZIKV-RLuc, in Vero cells. Briefly, three microL of Vero cells derived from a green monkey cell line, were dispensed Multidrop Dispenser into a solid bottom white 1,536-well plate at a concentration of 1,000 cells per well. The plate was incubated overnight in a CO2 incubator at 37 degrees C. Compounds were delivered as a 23 nL DMSO solution by Kalypsys pintool transfer. Following compound transfer, 2 microL of ZIKV-RLuc was added at an MOI of 1-2 and incubated in a CO2 incubator for 48-72 hrs at 37 degrees C. After sufficient incubation of infected cells in test plates, live cell Renilla luciferase substrate (Promega) was added. The luminescence signal was measured after 1-1.5 hrs exposure to substrate in ViewLux reader.
Potency is read from the fitted curve at half-maximal effect.

| SMILES | Potency |
| --- | --- |
| O=C1OCc2cc3cccc(O[C@@H]4O[C@H](CO)[C@@H](O)[C@H](O)[C@H]4O)c3c(O)c21 | inactive |
| O=C(O)Cc1ccc2oc(-c3ccc(NC(=O)/C=C/c4ccc(Br)cc4)c(F)c3)nc2c1 | inactive |
| CC1(C)CC[C@]2(C(=O)O)CC[C@]3(C)C(=CCC4[C@@]5(C)C[C@@H](O)[C@H](O)C(C)(C)C5CC[C@]43C)C2C1 (stereo partly drawn) | 9.06 µM (active) |
| O=C(N/N=C/c1ccc(O)c(O)c1)c1cc2ccccc2cc1O | 6.18 µM (active) |
| OC/C=C/C=C/[C@H]1Cc2cc(O)cc(O)c2O1 | inactive |
| C=CC/C=C\C/C=C\CCCCCCCc1cccc(O)c1C(=O)O | inactive |
| COc1ccc(Cl)c(Nc2nc3ccccc3nc2NS(=O)(=O)c2cccc(NC(=O)C(C)(C)N)c2)c1 | 14.7 µM (active) |
| C=C[C@H]1[C@H](O[C@@H]2O[C@H](CO)[C@@H](O)[C@H](O)[C@H]2O)OC=C(C(=O)OC)[C@H]1CCOC(=O)c1cc(O)c(O)c(O)c1 | inactive |
| O=[N+]([O-])c1cccc2[nH]c(CNc3nc(N4CCOCC4)nc4c3ncn4-c3ccsc3)nc12 | 0.117 µM (active) |
| CCCCCCOc1cc2c(cc1N(C)c1ncc(C(=O)O)cn1)C(C)(C)CCC2(C)C | 20.8 µM (active) |
| O=S(=O)(c1ccccc1)c1cnc2c(N3CCNCC3)cccc2c1 | inactive |
| CC(C)(C)Nc1nc2cc(Cl)c(Cl)cc2nc1S(C)(=O)=O | 10.4 µM (active) |
| C=C1C(=O)O[C@H]2C1[C@H](OC(=O)/C(=C/CO)COC(=O)/C(C)=C/CO)CC(=C)[C@@H]1CC(=O)[C@@H](C)[C@@H]12 (stereo partly drawn) | inactive |
| CC1=C(C(=O)OCc2ccccc2)C(c2ccc(-c3ccccc3)cc2)NC(=O)N1CCCCCC(=O)O (stereo not drawn) | 23.4 µM (active) |
| O=C(O)/C=C/c1ccc(-c2ccc(O)c(C34CC5CC(CC(C5)C3)C4)c2)cc1 | 0.415 µM (active) |
| O=C(Nc1ccc(S(=O)(=O)Nc2nccs2)cc1)C(c1ccccc1)c1ccccc1 | 20.8 µM (active) |
| CC(C)CC(=O)OC1OC=C(CO[C@@H]2O[C@H](CO)[C@@H](O)[C@H](O)[C@H]2O)C2CC(O)C(O)(CO)C12 (stereo partly drawn) | inactive |
| Cc1cc(=O)oc2c(C=O)c(O)ccc12 | inactive |
